From PubChem BioAssay
This is a sample that favours compounds with a hit; in the whole collection about 3.6% have one here.
D1 PAM = enhances dopamine response at the human D1 receptor. AID 504651. P21728. potentiation, % at 10 µM. HEK293 TREx D1 cells, calcium flux, dopamine EC20 potentiation. actives 0.036% (n = 360,000); in the data active means potentiation above about 30%
Target sequence (P21728 whole entry, looked up): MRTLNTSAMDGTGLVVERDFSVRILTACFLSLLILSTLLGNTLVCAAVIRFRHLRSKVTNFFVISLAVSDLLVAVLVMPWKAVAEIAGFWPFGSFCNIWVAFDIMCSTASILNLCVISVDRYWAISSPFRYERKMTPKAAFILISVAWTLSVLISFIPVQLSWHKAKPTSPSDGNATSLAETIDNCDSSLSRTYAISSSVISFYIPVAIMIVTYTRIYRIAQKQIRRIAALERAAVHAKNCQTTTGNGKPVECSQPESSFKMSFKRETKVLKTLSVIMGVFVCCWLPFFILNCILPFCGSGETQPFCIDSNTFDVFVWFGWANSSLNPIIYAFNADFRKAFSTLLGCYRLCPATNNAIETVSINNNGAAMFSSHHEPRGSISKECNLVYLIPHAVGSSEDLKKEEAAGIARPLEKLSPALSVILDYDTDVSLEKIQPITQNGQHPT
TRHR ag = activates the human TRH receptor | P34981 | actives 0.18% (n = 360,000) | activation, % at 2 µM | TRHR cells, calcium flux fluo-8, FDSS agonist mode
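Steps: seed TRHR cells overnight; add fluo-8 no-wash Ca dye, RT 30 min–1.5 h; record 10 s baseline; pin-transfer compounds; monitor fluorescence 1 cycle/s for the agonist window. Calcium increases flag candidate agonists.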
D1 ag = human D1 receptor agonism | actives 1% (n = 360,000) | P21728 | activation, % at 2 µM | HEK293 T-REx D1 cells, calcium flux, agonist mode
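Tetracycline-induced HEK293 TREx D1 cells, force-coupled to calcium signalling, were dye-loaded with a no-wash calcium kit. Compound was pin-added after a 10 s baseline. Fluorescence was read kinetically at 1 cycle/s for 180 s, with calcium rises flagged as agonism.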
LDHA inh = inhibitors of human lactate dehydrogenase A; purified LDHA, NADH/diaphorase-resazurin fluorescence; hits give low values; actives 0.15% (n = 480,000); activity change, % (values are at about 110 or 230 µM); in the data active means activity change below about -30%
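Resorufin fluorescence (ex540/em590), read at 0 and 20 min after diaphorase/resazurin addition, reports the NADH left after a 5 min room-temperature reaction of 2 nM human LDH5 with 0.06 mM NADH and 0.2 mM pyruvate.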
D1 antagonist = antagonists of human D1 dopamine receptor | P21728 | HEK293 TREx D1 cells, calcium flux, dopamine EC80; hits give low values | activity change, negative = inhibition, % at 10 µM | actives 3.2% (n = 360,000) | AID 504652; in the data active means activity change below about -30%
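Kinetic fluorescence of a calcium dye serves as the read-out. D1-expressing Hek293 Trex cells, induced overnight at 30 C, are exposed to compound for 180 s before an EC80 dopamine addition, then read 180 s further.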
TRHR enhancer = allosteric enhancers of human TRH receptor | TRHR cells, fluo-8 calcium fluorescence, EC20 TRH enhancement | enhancement, % at 2 µM | actives 0.66% (n = 360,000); in the data active means enhancement above about 30%
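TRHR-expressing cells loaded with fluo-8 calcium dye were read kinetically (ex 480/em 530) during compound addition, then stimulated with an EC20 of TRH (10 nM final). Enhancement of the Gq-mediated intracellular calcium response was scored.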
Large screens that a line does not name were inactive. Unless noted, no stated cut-off is given here; in the data, active means activation above about 30%; inactive means the rest.

CC(NC(=O)C1CCN(c2ccc(C#N)cn2)CC1)c1ccc(Cl)cc1Cl (stereo not given)	none (no result: D1 PAM, TRHR ag, D1 ag, D1 antagonist, TRHR enhancer)
O=C(Nc1ccc(S(=O)(=O)N2CCN(Cc3ccccc3)CC2)cc1)c1cnccn1	D1 antagonist -36
CC(C)c1ccc(-c2noc(SCC(=O)N(C)c3ccc(F)cc3)n2)cc1	D1 ag 50
O=C(NC1CC1)c1cc2cc(Br)ccc2s1	D1 antagonist -32
CCCCc1cc(=O)oc2cc(OCC(=O)NCc3ccccn3)ccc12	D1 antagonist -42
CC(C)c1cc(CNC(=O)c2ccc(OC3CCN(Cc4ccccn4)CC3)cc2)on1	D1 antagonist -53
Cc1cc(C)c(O)c(NC(=S)NC(=O)Cc2ccccc2)c1	D1 ag 33.0
Cc1ccc(NC(=O)CSc2nc(-c3ccco3)cc(C(F)(F)F)n2)cc1	D1 antagonist -35
O=C(c1cccs1)N1CCc2c([nH]c3ccccc23)C1c1ccccn1 (stereo not given)	none
Cc1nc(SCc2ccccc2)[nH]c(=O)c1CCC(=O)N1CCCCC1	none (no result: D1 PAM, TRHR ag, D1 ag, D1 antagonist, TRHR enhancer)
CCc1ccc(NC(=O)Cn2c(=O)n(CCC(=O)N3CCc4ccccc4C3)c(=O)c3ccccc32)cc1	D1 antagonist -31
CCCn1nc(C(=O)OCC(=O)N(CC)Cc2ccccc2)c2ccccc2c1=O	none (no result: D1 PAM, TRHR ag, D1 ag, D1 antagonist, TRHR enhancer)
CCc1cccc(NC(=O)CCS(=O)(=O)c2ccc3c(c2)NC(=O)CO3)c1	none
O=C(NCCOc1ccccc1)c1ccccc1[N+](=O)[O-]	none
CSc1nc(N)nc(SCC(=O)Nc2ccc(Cl)cc2)c1C#N	none
CC(O)CN(C)CC/C=C1/c2ccccc2CSc2ccccc21 (stereo not given)	D1 ag 30, D1 antagonist -72
CCN1C(=O)S/C(=C/c2cn(CC(=O)OC)c3ccccc23)C1=O	none (no result: D1 PAM, TRHR ag, D1 ag, D1 antagonist, TRHR enhancer)
O=C(c1cc(=O)c2cc(Cl)ccc2o1)N1CCC1	none (no result: D1 PAM, TRHR ag, D1 ag, D1 antagonist, TRHR enhancer)
CC(C)c1ccc(S(=O)(=O)N2CCN(C(=O)c3cccc(F)c3)CC2)cc1	D1 antagonist -68
COC(=O)c1ccc(N2CCN(C(=O)c3ccccc3)CC2)c(NC(C)=O)c1	D1 antagonist -31
CCOc1ccc(Nc2nc3ccccc3nc2NS(=O)(=O)c2ccc(F)cc2)cc1	none (no result: D1 PAM, TRHR ag, D1 ag, D1 antagonist, TRHR enhancer)
COCCNC(=O)CN(c1cc(C(F)(F)F)ccc1Cl)S(C)(=O)=O	none
Cc1cc(=O)oc2cc(OCC(=O)NC(C)(C#N)C3CC3)ccc12 (stereo not given)	none (no result: D1 PAM, TRHR ag, D1 ag, D1 antagonist, TRHR enhancer)
COc1cc(CC2CC(c3cccc(Cl)c3)=NO2)c(OC)c2c1OCO2 (stereo not given)	none (no result: D1 PAM, TRHR ag, D1 ag, D1 antagonist, TRHR enhancer)
COc1ccc2nc(SCC(=O)N(C)CC(=O)Nc3ccc(F)cc3)[nH]c2c1	TRHR enhancer 36
COc1ccc(-c2nc3ccccc3s2)cc1NC(=O)c1ccccc1OC	TRHR enhancer 34
CCOC(=O)c1c(C)[nH]c(C(=O)OCC(=O)Nc2ccccc2)c1C	D1 antagonist -73.0
CCCCn1c(=N)n(CC(=O)c2ccc(Br)s2)c2ccccc21	D1 ag 44
Cc1csc(NC(=O)CCc2ncc(-c3ccccc3F)o2)n1	none (no result: D1 PAM, TRHR ag, D1 ag, D1 antagonist, TRHR enhancer)
CCCCS(=O)(=O)NCCc1ccc(C(=O)O)cc1	none (no result: D1 PAM, TRHR ag, D1 ag, D1 antagonist, TRHR enhancer)
CCN1CCCC1CNCC(=O)Nc1ccc(OC(F)(F)F)cc1 (stereo not given)	LDHA inh inconclusive
Cc1cc(C)nc(Nc2n[nH]c(C)n2)n1	none
Cc1ccccc1Oc1ccccc1N	D1 antagonist -31
O=C(NCCc1ccccc1)c1cccc(S(=O)(=O)NCc2ccccc2)c1	none
COc1cccc(-c2csc(N3CCN(C(=S)Nc4ccccc4OC)CC3)n2)c1	D1 antagonist -35
Cc1cc2nc(CSc3ccccc3)cc(=O)n2[nH]1	D1 antagonist -33
CCOC(=O)Cn1c(=N)n(CCOc2ccc(Br)cc2)c2ccccc21	D1 ag 51
O=C(Cn1c(SCc2ccccc2)nc2ccccc21)N1CCOCC1	none
COc1ccccc1C(=O)NNC(=S)NC(=O)c1cc(OC)c(OC)c(OC)c1	none
COc1ccc(N=C2NC(=O)C(CC(=O)NCCc3ccc(OC)c(OC)c3)S2)cc1 (stereo not given)	D1 antagonist -38
c1ccc(Nc2ccnc(Nc3ccccc3)n2)cc1	D1 antagonist -34
O=C(NCc1ccco1)C1CCN(c2nccn3nc(-c4ccc(F)cc4)cc23)CC1	none (no result: D1 PAM, TRHR ag, D1 ag, D1 antagonist, TRHR enhancer)
CCOc1ccccc1OCC(=O)OCC(=O)NNC(=O)c1ccc([N+](=O)[O-])cc1	TRHR enhancer 30
O=C(Cc1ccc(Br)cc1)Nc1ncc([N+](=O)[O-])s1	none
Cc1cccc(Nc2ncnc(N)n2)c1	D1 antagonist -33
COCCC(=O)N1CCC(Oc2ccc(C(=O)N3C[C@@H](C)O[C@@H](C)C3)cc2)CC1	none
O=[N+]([O-])c1cccc(S(=O)(=O)N2CCN(S(=O)(=O)c3ccc4c(c3)OCCO4)CC2)c1	none
N=c1n(CCO)c2ccccc2n1CCOc1ccc(F)cc1	none
CC(=O)Nc1ccc(S(=O)(=O)NCC2CCC(C(=O)NCCc3cccc(C)c3)CC2)cc1 (stereo not given)	none (no result: D1 PAM, TRHR ag, D1 ag, D1 antagonist, TRHR enhancer)
CCC(=O)Nc1nnc(/C=C/c2ccc(OC)cc2)s1	D1 antagonist -48
OCCOCCN1CCN(C(c2ccccc2)c2ccc(Cl)cc2)CC1 (stereo not given)	none
CCN(CC)CCCNC(=O)c1cc(-c2ccc(OC)cc2)nc2ccccc12	none (no result: D1 PAM, TRHR ag, D1 ag, D1 antagonist, TRHR enhancer)
CCCNc1nc(N)nc(-c2cc(Cl)ccc2OC)n1	none
CCN(CC)S(=O)(=O)c1cc(NC(=O)C2CCCN(C(=O)c3ccc(F)cc3)C2)ccc1C (stereo not given)	none (no result: D1 PAM, TRHR ag, D1 ag, D1 antagonist, TRHR enhancer)
COc1ccc(C(=O)C2CCCN(Cc3cccn3-c3ccc(Cl)cn3)C2)c(OC)c1 (stereo not given)	D1 ag 33
O=C(COC(=O)COc1ccccc1[N+](=O)[O-])Nc1ccccc1Br	D1 antagonist -43
O=C(NC1CC2CCCC(C1)N2Cc1ccc(F)cc1)c1ccc(F)cc1 (stereo not given)	D1 antagonist -68.5
CC(NC(=O)CCc1ncc(-c2ccc(F)cc2)o1)c1ccc2c(c1)NC(=O)CO2 (stereo not given)	none (no result: D1 PAM, TRHR ag, D1 ag, D1 antagonist, TRHR enhancer)
